The values that follow come from PubChem BioAssay.

Calls of active or inactive are those of the source. Unless noted, no rule for the calls is given here.

A short description of assay [1]: A549 cell viability effects, profiling panel, calcein-AM fluorescence, 48 h, basal (AID 1162). Also: test concentration not given here. The conditions noted are these: higher = more signal.
A short description of assay [2]: adipocyte viability effects, profiling panel, cell-based, 3T3-L1 adipocytes, calcein-AM fluorescence, 48 h, basal (AID 1163). Also: test concentration not given here. The conditions noted are these: 3T3-L1 adipocytes viability, higher = more signal.
Assay [3] is described as follows: HepG2 cell viability effects, profiling panel, calcein-AM fluorescence, 48 h, basal (AID 1164). Also: test concentration not given here. The conditions noted are these: higher = more signal.
Assay [4] in a line: MM1S cell viability effects, profiling panel, calcein-AM fluorescence, 48 h, basal (AID 1165).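 Also: viability of MM1S multiple myeloma cells under basal unstimulated conditions; test concentration not given here.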 The following applies: higher = more signal.
Assay [5] can be described thus: basal RPMI8226 viability, no added stimulus, profiling panel, cell-based, calcein-AM fluorescence, 48 h, PK04 Diversity Set (AID 1166).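 Also: cells grown under basal conditions without added stimulus; test concentration not given here.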 The following applies: RPMI8226 myeloma viability, higher = more signal.
Assay [6] in a line: basal HepG2 mitochondrial membrane potential changes, profiling panel, cell-based, JC-1 fluorescence, 24 h, 100 nL compound (AID 1167). Also: test concentration not given here. The following applies: higher = more signal.
A short description of assay [7]: basal 3T3-L1 adipocyte mitochondrial potential changes, profiling panel, cell-based, JC-1 fluorescence, 3T3-L1 adipocytes, 24 h, 100 nL compound (AID 1168). Also: test concentration not given here. The conditions noted are these: JC-1 mitochondrial fluorescence, higher = more signal, called active from +8 up or from −8 down.
The nature of assay [8]: basal RPMI8226 mitochondrial membrane potential changes, profiling panel, cell-based, JC-1 fluorescence, 24 h, 100 nL compound (AID 1169). Also: test concentration not given here. The following applies: RPMI8226 myeloma, JC-1 mitochondrial potential fluorescence, higher = more signal.
The nature of assay [9]: basal MM1S mitochondrial membrane potential changes, profiling panel, cell-based, JC-1 fluorescence, 24 h, 100 nL compound (AID 1170). Also: test concentration not given here. The following applies: higher = more signal.
Assay [10] in a line: A549 lung cancer cell viability effects, profiling panel, resazurin fluorescence, 24 h, PK04 Diversity Set (AID 1171). Also: test concentration not given here. The following applies: higher = more signal, called active from +8 up or from −8 down. In general terms: The colour change of resazurin is a common sign of viable cells or microbes.
Assay [11] can be described thus: HepG2 liver cancer cell viability effects, profiling panel, resazurin fluorescence, 24 h, PK04 Diversity Set (AID 1172). Also: test concentration not given here. The conditions noted are these: higher = more signal.
The nature of assay [12]: basal S. cerevisiae growth modulation, no modifier, primary screen, OD600, strain BY4716, 24 h, basal condition (AID 1173). The conditions noted are these: OD600, 24 h, higher = more signal, called active from +8 up or from −8 down.
Assay [13] in a line: MM1S myeloma cell viability, profiling panel, resazurin fluorescence, basal, 24 h, PK04 Diversity Set (AID 1174). Also: test concentration not given here. The following applies: higher = more signal, called active from +8 up or from −8 down.
Assay [14] has as its target Dihydroorotate dehydrogenase (quinone), mitochondrial (Plasmodium falciparum (isolate 3D7)) (UniProt Q08210). The experiment in a line: PfDHODH enzyme inhibitors, primary screen, biochemical, C-terminal His tag, absorbance 600 nm (AID 1175).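 Also: recombinant parasite enzyme with a five histidine tag at its C terminus; test concentration not given here.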 The conditions noted are these: DCIP absorbance 600 nm, higher = more signal, called active from +8 up or from −8 down.
Assay [15] in a line: P. aeruginosa biofilm formation inhibitors, primary screen, strain PAO1, LB-PBS medium, absorbance 600 nm (AID 1176). Also: test concentration not given here. The following applies: P. aeruginosa PAO1 growth/biofilm, A600, 12 h; higher = more signal.
Assay [16] in a line: S. cerevisiae RM11-1a growth modifiers, primary screen, strain RM11-1a, OD600, basal, 24 h (AID 1177).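 Also: cultures grown under basal conditions with no added stressor; test concentration not given here.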 The following applies: OD600, 24 h, higher = more signal, called active from +8 up or from −8 down.
Assay [17] can be described thus: E. coli acrAB mutant growth effects, primary screen, E. coli filamentation inducers, strain DRC39, OD650, 24 h (AID 1178).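 Also: growth measured as culture turbidity by optical density at 650 nm; test concentration not given here.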 The conditions noted are these: higher = more signal, called active from +8 up or from −8 down.
Assay [18] in a line: E. coli acrAB mutant growth effects, primary screen, E. coli filamentation inducers, strain DRC39, OD650, 48 h (AID 1179).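 Also: screen aims at cell division blockers that make cells filament.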 The following applies: E. coli DRC39 delta-acrAB growth, higher = more signal, called active from +8 up or from −8 down.
Assay [19] is described as follows: RPMI8226 myeloma cell viability, profiling panel, resazurin fluorescence, basal, 24 h, PK04 Diversity Set (AID 1180).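 Also: RPMI8826 multiple myeloma cell line at 5000 cells per well; test concentration not given here.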 The conditions noted are these: higher = more signal.
In assay [20] the target is E3 ubiquitin-protein ligase XIAP (Homo sapiens) (UniProt P98170). As to the kind of experiment: XIAP binders, primary screen, biophysical, small-molecule microarray, fluorescence 635 nm (AID 1181).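 Also: score merges 667 nm emission and signal to noise over triplicate slides.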 The conditions noted are these: small-molecule microarray binding, higher = more signal.
Chain of E3 ubiquitin-protein ligase XIAP (Homo sapiens) (P98170 whole entry, looked up): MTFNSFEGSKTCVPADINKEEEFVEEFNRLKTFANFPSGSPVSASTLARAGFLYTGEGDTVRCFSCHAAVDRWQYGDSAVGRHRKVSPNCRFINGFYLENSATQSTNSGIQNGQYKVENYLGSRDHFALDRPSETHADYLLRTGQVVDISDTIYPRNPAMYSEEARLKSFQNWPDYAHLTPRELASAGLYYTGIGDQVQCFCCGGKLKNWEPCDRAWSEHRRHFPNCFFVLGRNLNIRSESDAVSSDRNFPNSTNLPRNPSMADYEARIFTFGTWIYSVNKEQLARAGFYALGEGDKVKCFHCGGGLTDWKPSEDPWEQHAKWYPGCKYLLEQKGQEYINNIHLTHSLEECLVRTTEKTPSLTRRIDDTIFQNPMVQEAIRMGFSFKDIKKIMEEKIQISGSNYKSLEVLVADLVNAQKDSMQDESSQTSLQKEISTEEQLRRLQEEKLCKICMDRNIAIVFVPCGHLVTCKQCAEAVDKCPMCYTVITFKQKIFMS

Chain of Dihydroorotate dehydrogenase (quinone), mitochondrial (Plasmodium falciparum (isolate 3D7)) (Q08210 whole entry, looked up): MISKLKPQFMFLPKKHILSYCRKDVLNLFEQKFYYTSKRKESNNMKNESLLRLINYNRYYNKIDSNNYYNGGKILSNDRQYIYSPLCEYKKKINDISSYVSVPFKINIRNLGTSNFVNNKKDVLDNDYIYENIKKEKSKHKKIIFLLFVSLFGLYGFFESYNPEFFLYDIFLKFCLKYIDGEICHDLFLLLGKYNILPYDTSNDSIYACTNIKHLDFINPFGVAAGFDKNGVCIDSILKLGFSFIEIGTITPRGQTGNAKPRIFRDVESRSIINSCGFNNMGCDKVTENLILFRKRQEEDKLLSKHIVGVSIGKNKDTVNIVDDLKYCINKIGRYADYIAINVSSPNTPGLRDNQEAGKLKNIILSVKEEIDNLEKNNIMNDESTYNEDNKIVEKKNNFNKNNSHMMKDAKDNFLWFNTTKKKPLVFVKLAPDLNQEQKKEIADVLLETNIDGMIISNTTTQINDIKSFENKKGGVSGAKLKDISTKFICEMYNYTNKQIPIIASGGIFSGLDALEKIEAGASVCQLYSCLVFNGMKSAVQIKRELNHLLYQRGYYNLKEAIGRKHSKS

For `CCCNC(=O)[C@@]1(c2ccc([N+](=O)[O-])cc2)CC(=O)N(C2CCCCC2)[C@@H]1c1ccc(CO)cc1I`, the z-score was -0.165 in assay [1]; -0.599 in assay [2]; -0.451 in assay [3]; -3.22 in assay [4]; -1.01 in assay [5]; 0.22 in assay [6]. Moreover, the z-score in assay [7] is -1.13 (inactive); in assay [8] it was -0.677; in [9] it was -1.11; in assay [10], 0.72 (inactive); in assay [11], -0.455; in [12], 0.641 (inactive). For the same compound, the z-score was -0.606 (inactive) in assay [13]; 0.429 (inactive) in assay [15]; -0.327 (inactive) in [16]; 0.549 (inactive) in [17]; -0.303 (inactive) in assay [18]; -1.18 in assay [19]. Further, the composite z-score in assay [14] is 0.478 (inactive); in assay [20], 0.134.
For `CC(C)CN1C(=O)[C@@]2(Cc3ccccc31)c1ccccc1C(=O)N(Cc1ccccc1C(F)(F)F)[C@H]2c1ccc(CO)cc1`, the z-score in [1] was 1.23; in [2], 1.06; in assay [3], 0.493; in [4], 0.939; in assay [5], 1.2; in assay [6], 0.786. Also, the z-score is -1.55 (inactive) in assay [7]; 0.01 in [8]; -0.534 in assay [9]; -0.236 (inactive) in [10]; 0.869 in [11]; -1.94 (inactive) in [12]. Moreover, the z-score in assay [13] is -0.696 (inactive); in assay [15], -0.103 (inactive); in [16], -2.06 (inactive); in [17] it was 0.897 (inactive); in assay [18] it was 1.72 (inactive); in assay [19], 0.478. Further, the results for the composite z-score in assay [14] and in assay [20] were -4.83 (inactive) and 0.661, respectively.
On to `CCOC(=O)[C@H]1C/C=C/C[C@H](C(=O)OCC)C(=O)O[C@H]2[C@@H](OC)O[C@H](CO)[C@@H](OC(=O)CCc3ccccc3)[C@@H]2OC1=O`, for which the z-score in [1] was 0.837; in assay [2], 0.342; in [3] it was 0.957; in [4], 0.269; in assay [5] it was 0.331; in assay [6], 0.957. Also, the z-score was 0.352 (inactive) in assay [7]; 0.655 in assay [8]; -0.533 in assay [9]; -0.553 (inactive) in [10]; -0.144 in [11]; -1.08 (inactive) in assay [12]. Also, the z-score is 0.204 (inactive) in assay [13]; 0.759 (inactive) in [15]; -0.143 (inactive) in [16]; 0.735 (inactive) in assay [17]; 0.558 (inactive) in assay [18]; 0.116 in assay [19]. Also, the values for the composite z-score in assay [14] and in assay [20] were -0.915 (inactive) and 0.023, respectively.
In the case of `COC(=O)[C@H](Cc1ccccc1)N1CC(/C=C/C2CC2)=C[C@@H]1[C@@H](O)Cc1ccccc1`, the z-score in [1] is 0.56; in [2], -0.0766; in assay [3] it was 0.942; in assay [4], -3.21; in assay [5], -3.07; in assay [6], -0.0594. Moreover, the z-score in assay [7] was 0.427 (inactive); in assay [8], -1.04; in assay [9], -2.45; in assay [10], 0.73 (inactive); in assay [11], 1.09; in [12] it was -2.65 (inactive). For the same compound, the z-score is -2.24 (inactive) in assay [13]; 0.294 (inactive) in assay [15]; 0.385 (inactive) in [16]; 0.461 (inactive) in assay [17]; 0.658 (inactive) in [18]; -0.277 in assay [19]. For the same compound, the composite z-score in [14] was 0.114 (inactive); in assay [20], -0.0414.
Consider `O=C1OC[C@@H](c2ccccc2)N2CC(/C=C/c3ccccc3)=CC12` (stereo not given in full), for which the z-score in [1] is -0.488; in [2] it was -0.125; in assay [3], -0.255; in [4], -0.0482; in [5] it was -0.267; in assay [6] it was -0.251. In addition, the z-score in assay [7] is 0.291 (inactive); in assay [8], -0.306; in [9], 0.00388; in assay [10], 1.05 (inactive); in [11] it was 0.015; in [12], -2.25 (inactive). Further, the z-score in [13] was 0.0637 (inactive); in [15], -0.14 (inactive); in assay [16], 0.388 (inactive); in assay [17], -0.338 (inactive); in assay [18], -0.827 (inactive); in [19], 0.594. Further, the results for the composite z-score in [14] and in assay [20] were 0.685 (inactive) and -0.102, respectively.
In the case of `COc1ccc(NN2C(C(O)c3ccccn3)C=CC3C(=O)N(C4CCCCC4)C(=O)C32)cc1` (stereo not given), the z-score was -0.834 in assay [1]; 0.23 in assay [2]; 1.44 in [3]; -1.3 in assay [4]; -3.2 in [5]; -0.645 in assay [6]. Besides, the z-score was -0.089 (inactive) in [7]; 0.201 in assay [8]; -1.51 in [9]; 0.342 (inactive) in assay [10]; 1.64 in [11]; -0.774 (inactive) in assay [12]. The z-score was 0.583 (inactive) in assay [13]; 0.574 (inactive) in assay [15]; 0.219 (inactive) in assay [16]; -0.416 (inactive) in [17]; 0.824 (inactive) in assay [18]; 0.974 in assay [19]. Moreover, the composite z-score in assay [14] is 1.25 (inactive); in assay [20], -0.308.
`CCCCC(CC)C(O)C1C=CC2C(=O)N(c3ccccc3)C(=O)C2N1Nc1ccc([N+](=O)[O-])cc1` (stereo not given): the z-score is -0.561 in [1]; -0.0969 in [2]; -0.919 in assay [3]; -0.41 in [4]; -1.1 in [5]; -1.74 in [6]. In addition, the z-score in assay [7] is -1.56 (inactive); in assay [8], 0.349; in assay [9] it was -1.03; in assay [10] it was -0.451 (inactive); in assay [11], -0.383; in [12], -0.148 (inactive). In addition, the z-score in assay [13] was -0.201 (inactive); in assay [15], 0.837 (inactive); in assay [16], -0.066 (inactive); in assay [17], -0.948 (inactive); in [18], -0.979 (inactive); in assay [19] it was -0.759. The composite z-score in [14] was 0.41 (inactive); in assay [20] it was -0.02.
`CC(C)(C)OC(=O)CC[C@@]1(C(=O)O)N=C(c2ccc(OCCCO)cc2)O[C@@H]1c1ccccc1CN=[N+]=[N-]`: the z-score in [1] was 0.824; in assay [2] it was -0.0107; in assay [3], 0.0885; in assay [4], 0.131; in [5], 0.813; in [6] it was -0.0553. Besides, the z-score was -0.913 (inactive) in assay [7]; -0.411 in assay [8]; -0.579 in assay [9]; 10.4 (active) in assay [10]; 0.911 in assay [11]; -0.496 (inactive) in [12]. Besides, the z-score in [13] was -0.378 (inactive); in assay [15] it was -0.0988 (inactive); in [16], 0.323 (inactive); in assay [17] it was 1.35 (inactive); in assay [18] it was 1.35 (inactive); in assay [19] it was -1.09. For the same compound, the composite z-score is 0.221 (inactive) in assay [14] and 0.492 in [20].
Turning to `COc1ccc(C(O)C2C=CC3C(=O)N(c4ccccc4)C(=O)C3N2Nc2ccccc2)cc1OCc1ccccc1` (stereo not given), the z-score in [1] was 0.677; in assay [2], -1.4; in assay [3], 1.29; in [4], 0.337; in [5], -0.29; in assay [6] it was -1.02. Moreover, the z-score in assay [7] is -0.514 (inactive); in [8] it was -0.307; in [9], -0.699; in [10] it was 0.789 (inactive); in assay [11], -1.04; in assay [12], -2.82 (inactive). The z-score in assay [13] is -1.24 (inactive); in assay [15] it was 1.67 (inactive); in [16] it was 0.0482 (inactive); in assay [17] it was -0.628 (inactive); in assay [18], -0.131 (inactive); in assay [19], -1.2. For the same compound, the composite z-score in assay [14] was 0.416 (inactive); in assay [20], 0.0714.
